Inconclusive results are not listed. A call without a number means that no potency is given here. Active and inactive are the calls of the source. Calls come from the whole dose curve; as a rule, active = well fitted inhibition curve with a large enough effect; inconclusive = small, poorly fitted or top-dose-only effect; inactive = no such curve, though single readings can be large or run the other way.
Assay: Confirmation assay for measurement of the activity of small molecule inhibitors on Zika virus induced Caspase-3 activity in human astrocytoma cells
How it was run: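 SNB-19, 250 cells/well, cultured 16-20 h; cpd 1 h pre-incubation; ZIKV 2 FFU/cell, 6 h, 37 C/5% CO2; Caspase-Glo 3/7 30 min RT; luminescence; normalized vs uninfected/infected controls.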

| Compound | Potency |
| --- | --- |
| CC[C@@]1(O)C[C@H](O[C@H]2C[C@H](N(C)C)[C@H](O[C@H]3C[C@H](O)[C@H](O[C@H]4CCC(=O)[C@H](C)O4)[C@H](C)O3)[C@H](C)O2)c2c(cc3c(c2O)C(=O)c2c(O)cccc2C3=O)[C@@H]1C(=O)OC | inactive |
| CC(O)=C(C#N)C(=O)Nc1ccc(C(F)(F)F)cc1 | 0.869 µM (active) |
| CS(=O)(=O)c1ccc(-c2cn3ccccc3n2)cc1 | 4.35 µM (active) |
| Cc1oncc1C(=O)Nc1ccc(C(F)(F)F)cc1 | 3.08 µM (active) |
| O=C1c2ccccc2C(=O)c2c(NCCc3ccc(O)cc3)ccc(NCCc3ccc(O)cc3)c21 | inactive |
| COc1cc(NC(C)CCCN)c2ncccc2c1 (centres undefined) | inactive |
| CC(=C(CCOC(=O)C(C)C)SSC(CCOC(=O)C(C)C)=C(C)N(C=O)Cc1cnc(C)nc1N)N(C=O)Cc1cnc(C)nc1N | inactive |
| O=C(/C=C/c1ccccc1)NCCO | inactive |
| CCN1/C(=C/C=C/c2sc3ccccc3[n+]2CC)Sc2ccccc21 | inactive |
| CCCCCNC(=O)N1CCC(CN(Cc2ccc(Cl)cc2)Cc2ccc([N+](=O)[O-])s2)C1 (centres undefined) | inactive |
| NC(N)=NN=C(/C=C/c1ccc([N+](=O)[O-])o1)/C=C/c1ccc([N+](=O)[O-])o1 | inactive |
| C=C1C(=O)[C@@]23C(CC[C@@H]1[C@H]2O)[C@@]12CO[C@]3(O)[C@@H](O)[C@@H]1C(C)(C)CC[C@@H]2O (some centres undefined) | inactive |
| O=C(Oc1ccccc1)c1cccc(C(=O)Oc2ccccc2)c1 | 4.47 µM (active) |
| CC(=O)Oc1ccccc1C(=O)Nc1ncc([N+](=O)[O-])s1 | 2.24 µM (active) |

Reference: PubChem BioAssay AID1224853 (National Center for Advancing Translational Sciences (NCATS), 2016)
